Screening data: PubChem BioAssay, The Scripps Research Institute Molecular Screening Center
Only some compounds are listed: those with a hit (about 1.2% of all), similar ones and a draw of the others.
eLon inh = inhibitors of E. coli Lon protease, primary screen, biochemical, fluorescence polarization; inhibition, % at 7.94 µM; purified E. coli Lon protease; actives 0.42% (n = 360,000); in the data active means inhibition above about 13%, passing the limit was not always enough
Bcl-xL primary = inhibitors of human Bcl-xL, primary screen, biochemical, fluorescence polarization, HTS. Bcl-2-like protein 1 (Homo sapiens), Q07817. GST-Bcl-xL / FITC-Bim BH3 peptide fluorescence polarization. inhibition, % at 10.9 µM. actives 0.7% (n = 320,000);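 active means inhibition above the mean of all tested compounds plus 3 SD, cutoff set per campaign, cut at about 30% in these data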;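 further: inhibitors lower millipolarization by displacing the labeled peptide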
RTF Ca sens act = cardiac RTF calcium sensitivity activators, primary screen, biochemical, IANBD-TnC fluorescence, EC20 calcium; Troponin I, cardiac muscle (Homo sapiens) + Troponin T, cardiac muscle (Homo sapiens) + …; IANBD-labeled TnC RTF fluorescence at EC20 calcium; 0% EC20 calcium, 100% full calcium; activation, % at 7.2 µM; actives 0.24% (n = 340,000); AID 493008, 2010;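 active means activation above the mean over all tested compounds plus 3 SD, cut at about 30% in these data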;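 further: rise in fluorescence read as greater calcium sensitivity of cardiac thin filaments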
RTF Ca sens inh = cardiac RTF calcium sensitivity inhibitors, primary screen, biochemical, IANBD-TnC fluorescence, EC70 calcium | inhibition, % at 7.15 µM | IANBD-labeled cardiac RTF, Ca2+ fluorescence | AID 493244, 2011 | Troponin I, cardiac muscle (Homo sapiens) + Troponin T, cardiac muscle (Homo sapiens) + … | actives 0.12% (n = 340,000);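 active means inhibition above the mean inhibition of all tested compounds plus 3 SD, cut at about 17% in these data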;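 further: assay run at fixed EC70 calcium of 1.6 mM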
GLD-1 RNA inh = GLD-1/TGE RNA complex disruptors, primary screen, biochemical, fluorescence polarization; inhibition, % at 5.96 µM; purified GLD-1 + fluorescein TGE RNA; AID 2280, 2010; actives 0.44% (n = 320,000);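 active means percent inhibition above a per-plate cutoff, the plate mean of test compounds plus 3 SD, cut at about 30% in these data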
Target sequence (Q17339 whole entry, looked up): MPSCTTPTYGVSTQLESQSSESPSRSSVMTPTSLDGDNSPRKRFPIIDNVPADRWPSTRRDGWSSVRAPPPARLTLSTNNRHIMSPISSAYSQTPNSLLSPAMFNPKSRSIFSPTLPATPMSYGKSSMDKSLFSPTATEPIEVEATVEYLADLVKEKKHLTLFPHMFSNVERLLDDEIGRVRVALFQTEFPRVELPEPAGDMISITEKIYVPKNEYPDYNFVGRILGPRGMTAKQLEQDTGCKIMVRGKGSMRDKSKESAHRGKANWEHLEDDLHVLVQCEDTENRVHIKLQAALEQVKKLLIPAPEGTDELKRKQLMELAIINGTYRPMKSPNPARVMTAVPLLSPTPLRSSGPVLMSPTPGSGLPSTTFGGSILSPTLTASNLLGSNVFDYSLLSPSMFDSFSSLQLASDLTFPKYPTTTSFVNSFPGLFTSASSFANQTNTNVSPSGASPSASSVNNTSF
eLon confirm = E. coli Lon protease inhibitor retest, confirmation, biochemical, fluorescence polarization; actives 31% (n = 1,400); purified E. coli Lon; shares compounds with eLon inh; inhibition, % at 7.94 µM; in the data active means inhibition above about 16%
Numbers stand for hits; - = inactive; . = no result shown; + = active, no number.

SMILES | eLon inh | Bcl-xL primary | RTF Ca sens act | RTF Ca sens inh | GLD-1 RNA inh | eLon confirm
O=C(NCc1ccncc1)C(=O)Nc1ccc2c(c1)OCO2 | - | - | - | - | - | .
O=C(COc1ccc(F)cc1Cl)NC1CCCCCC1 | 159.8 | - | - | - | - | -
CCCCNC(=O)c1cc(-c2ccc(OC)cc2)on1 | 23 | - | - | - | - | -
Cc1ccc(C23CC4CC(CC(C(=O)NC(C)C)(C4)C2)C3)cc1 | - | - | - | - | - | .
CCCn1c(=S)[nH]c2cc(C(=O)N3CCN(C)CC3)ccc2c1=O | 13.7 | . | . | . | . | -
CCOC(=O)c1cc2c(ccn2C)n1CC(=O)N1CCN(c2ccc(F)cc2)CC1 | - | - | - | - | - | .
N#Cc1cc2c(=O)n3ccccc3nc2n(CCCn2ccnc2)c1=N | - | - | - | - | - | .
C=CCn1c(SCc2nc3cc(C(=O)OC)ccc3c(=O)[nH]2)nc2sc(CC)cc2c1=O | - | - | - | - | - | .
CC(C)n1c(S(=O)(=O)O)nc2ccccc21 | 14.1 | - | - | - | - | -
Cn1c(CNC(=O)Nc2ccccc2)nnc1SCc1ccccc1 | - | - | - | - | - | .
C=CCn1c(=O)[nH]c2nc3cc(N=CN(C)C)c(C)cc3nc2c1=O | 158 | + | 131 | - | 181 | +
N/C(=N\OS(=O)(=O)c1ccc(Cl)cc1)c1ccccn1 | - | . | - | - | . | .
Cc1ccc(OCCNC(=O)c2cc(C3CC3)nc3c2cnn3C(C)C)cc1 | + | - | - | - | - | -
CN1C(=S)N(c2ccccc2)C(=O)/C1=C/c1cccs1 | - | - | - | - | - | .
O=c1[nH]c(-[n+]2ccccc2)c(/C=N/NC([S-])=Nc2ccccc2)s1 | 94 | 164 | - | - | 143 | -
Cc1nc(Nc2ccc(Cl)cc2)c(C#N)c(=O)[nH]1 | 19 | - | - | - | - | -
Nc1c(C(=O)N/N=C/c2cccnc2)oc2nc(-c3ccco3)cc(-c3ccco3)c12 | 56 | 68 | . | . | - | -
Oc1ccc(-c2nc3ccccc3s2)c(O)c1 | - | - | - | - | - | .
O=S(=O)(Nc1ccc(N=Nc2ccccc2)cc1)c1ccccc1 | - | - | - | - | - | .
O=C(NCCC1=CCCCC1)C(=O)NCCc1ccc(Cl)cc1 | - | - | - | - | - | .
Cc1cccc(-c2cccc(NC(=O)C3CCCN(C(=O)c4cccnc4)C3)c2)c1 (stereo not given) | - | . | - | - | . | .
O=C1N=C(N2C=CC(=C3C=CNC=C3)C=C2)/C(=C/N=NC(=O)c2ccccc2O)S1 | 40 | 99 | - | - | 81 | 41
CN(CCc1ccccn1)c1ncnc2[nH]ncc12 | - | - | - | - | - | .
CC(C)(C)c1cc[n+](-c2[nH]c(=O)sc2/C=N/NC(=O)c2ccccc2[O-])cc1 | 43 | 97 | - | - | 70 | 36
O=C1C=C(NNC(=O)c2cccnc2)CC(c2ccco2)C1 (stereo not given) | 46 | 49 | - | - | 120 | -
SMILES | eLon inh | Bcl-xL primary | RTF Ca sens act | RTF Ca sens inh | GLD-1 RNA inh | eLon confirm
Cc1c(N/C(=N/S(=O)(=O)c2cc([N+](=O)[O-])ccc2Cl)c2ccccc2)c(=O)n(-c2ccccc2)n1C | 18.7 | - | - | - | - | -
CCc1nc2ccc(C(=O)Nc3ccc4c(c3)OCO4)cc2nc1CC | - | - | - | - | - | .
CC1C(=O)N(Cc2cn(CCC3OCCCO3)nn2)CCS(=O)(=O)N1Cc1ccc(-c2ccc(Cl)cc2)cc1 (stereo not given) | 13 | . | . | . | . | 24
O=c1nc2c(O)cccn2c2c1c(=O)[nH]c1ccccc12 | 155.9 | . | 39.6 | - | . | 142.4
N#CC12COC3(CCCCC3C1(C#N)C#N)OC2=N (stereo not given) | 46.4 | 63.3 | - | - | 73.8 | -
Cc1cccc(NC(=O)Nc2ccccc2)n1 | - | - | - | - | - | .
CN(C)/C=N/c1cc(=O)[nH]c(=O)n1CC1CC1 | - | - | - | - | - | .
O=C(C/C=N\OCc1ccc([N+](=O)[O-])cc1)Nc1ccc(Br)cc1 | 17 | - | - | - | - | -
COCCOc1ccc(C(F)(F)F)cc1NC(=O)Cc1ccc(S(=O)(=O)N2CCOCC2)s1 | - | - | - | - | - | .
Cc1cc2cc(CNC(=O)c3ccc(S(=O)(=O)N4CCCCC4)cc3)ccc2n1C | 16.0 | - | - | - | - | -
Cc1occc1C(=O)NC(C)C1CCCO1 (stereo not given) | 15 | - | - | - | - | -
COc1cccc(NC(=O)c2ccc(-c3ccccc3[N+](=O)[O-])o2)c1 | - | - | - | - | - | .
CC1CC(C)(C)NC(=S)S1 (stereo not given) | - | - | - | - | - | .
O=C(Nc1cccc(C(F)(F)F)c1)c1cc[n+]([O-])cc1 | - | - | - | - | - | .
Cc1nn2c(NCCCN(C)C)c3c(nc2c1-c1ccccc1)CCCC3 | - | - | - | - | - | .
Clc1cccc(Cl)c1C1Nc2cccc3cccc(c23)N1 | - | - | - | - | - | .
C/C(=N\NC(=S)NCCc1ccccc1)c1cccs1 | 101.1 | - | - | - | - | 57.4
O=C(Oc1ccccc1)c1ccc(NC(=O)c2ccco2)cc1 | - | - | - | - | - | .
CCOc1ccc(N=Cc2ccc(N(C)C)cc2)c(O)c1 | 126 | . | . | . | . | 78
CC1(C)CC(=O)C(CC2=C(N)CC(C)(C)CC2=O)=C(N)C1 | - | - | - | - | - | .
COc1cccc(OC)c1OCc1cc(C2C3CCCC=C3C(C#N)=C(N)C2(C#N)C#N)c(C)cc1C (stereo not given) | - | - | - | - | - | .
Cc1noc(C)c1S(=O)(=O)N(CC(=O)Nc1ccc2c(c1)OCO2)c1ccc(C(C)C)cc1 | - | - | - | - | - | .
Cc1cc(NC(=O)CSc2nc(=O)cc(N)n2-c2ccc(C)c(C)c2)no1 | - | - | - | - | - | .
O=C(NC(=S)Nc1ccc([N+](=O)[O-])cc1O)C1CCCCC1 | 16.4 | - | - | - | - | -
